Screening results from PubChem.
Rows were chosen to be rich in hits. Some 21% of all compounds tested hit in one or more screens of this group.
DT40 TDP1 no CPT: qHTS for Inhibitors of human tyrosyl-DNA phosphodiesterase 1 (TDP1): qHTS in cells in absence of CPT; DT40 Tdp1-/- hTDP1 cells, no CPT, ATP luminescence, 48 h; 420,000 compounds, 15% hits; AID 686978, 2013; Potency, µM (top dose mostly 46.2 µM), for inactives: at the highest dose activity change, negative = growth inhibition, hits mostly inhibitors; also: potency is read from the fitted curve at half-maximal effect; % is scaled to controls: 0 for no effect and ±100 for the full control effect; nearly all actives have a fitted effect of over 55% in size
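No-CPT arm: Tdp1-/-;hTDP1 DT40 cells (400/well) plus compounds, incubated ≥48 hr at 37 °C. Readout CellTiter-Glo luminescence.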
ClpP mod: qHTS Assay for Activators of ClpP | Potency, µM (series often up to 57.5 µM), without a hit: at the top dose activity change, negative = active | purified B. subtilis ClpP, FRET peptide cleavage, 20 min | ATP-dependent Clp protease proteolytic subunit (Bacillus subtilis (strain 168)), P80244 | 340,000 compounds, 1.9% hits; active = well fitted falling curve with a large enough effect; inconclusive = small, poorly fitted or top-dose-only effect; inactive = no such curve, though single readings can be large or run the other way; also: potency is read from the fitted curve at half-maximal effect; the source files actives as falling curves though it sought activators and does not explain the sign; nearly all actives have a fitted effect of over 65% in size
Target sequence (P80244 whole entry, looked up): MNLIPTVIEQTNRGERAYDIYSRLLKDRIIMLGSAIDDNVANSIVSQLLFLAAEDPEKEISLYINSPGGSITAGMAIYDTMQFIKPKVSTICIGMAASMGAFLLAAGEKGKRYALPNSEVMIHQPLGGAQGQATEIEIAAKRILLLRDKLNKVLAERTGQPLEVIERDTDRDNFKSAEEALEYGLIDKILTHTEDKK
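FRET quenching reversal measured ClpP activation: 10 microg/mL B. subtilis ClpP at pH 8 with the FRET-FV decapeptide, read at 430 nm after 320 nm excitation. The 20-min minus 0-min signal was scaled between DMSO/no-enzyme wells and ADEP (5.8 microM final).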
D3 antag: qHTS of D3 Dopamine Receptor Antagonist: qHTS | D(3) dopamine receptor (Homo sapiens), P35462 | D3R cells, DiscoveRx beta-arrestin luminescence, antagonist mode; active compounds read low | max response, negative = inhibition, % | 360,000 compounds, 2.5% hits; in the data active = max response below about -50%; inconclusive = no clear call, values can overlap the other calls; also: % is scaled to controls: 0 for no effect and ±100 for the full control effect
Target sequence (P35462 whole entry, looked up): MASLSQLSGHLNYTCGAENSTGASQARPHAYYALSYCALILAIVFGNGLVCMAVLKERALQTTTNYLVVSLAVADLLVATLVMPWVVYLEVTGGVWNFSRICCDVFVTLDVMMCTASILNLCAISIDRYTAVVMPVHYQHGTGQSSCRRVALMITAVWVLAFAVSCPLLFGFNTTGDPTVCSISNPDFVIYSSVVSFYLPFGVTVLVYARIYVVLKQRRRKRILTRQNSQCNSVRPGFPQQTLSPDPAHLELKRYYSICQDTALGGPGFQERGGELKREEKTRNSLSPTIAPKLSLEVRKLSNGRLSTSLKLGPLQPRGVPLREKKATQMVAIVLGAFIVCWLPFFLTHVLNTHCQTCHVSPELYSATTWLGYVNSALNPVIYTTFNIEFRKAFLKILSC
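Cells expressing the human receptor were seeded at 1500 cells/well, incubated overnight at 37 degrees C in 5% CO2, then exposed to library compounds with dopamine controls for 90 minutes at 37 degrees C before luminescent detection.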
DRD3 agonist: qHTS of D3 Dopamine Receptor Agonist: qHTS. D(3) dopamine receptor (Homo sapiens), P35462. D3R DiscoveRx beta-arrestin cells, luminescence, 90 min. max activation, %. 410,000 compounds, 0.58% hits. AID 652048, 2013; in the data active = max activation above about 30%; also: 0% is about no effect
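Cells at 1500/well, incubated overnight, then treated with pinned compounds (dopamine as control) for 90 min at 37 degrees C. DiscoveRx reagent added for 30 - 60 minutes at room temperature; luminescence read.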
TDP1 cell CPT: qHTS for Inhibitors of human tyrosyl-DNA phosphodiesterase 1 (TDP1): qHTS in cells in presence of CPT; chicken DT40 Tdp1-/-;hTDP1 cells + 20 nM CPT, ATP luminescence, 48 h; 420,000 compounds, 12% hits; Potency, µM (series often up to 46.2 µM), for inactives: top-dose activity change, negative = growth inhibition, usual class: inhibitors; also: potency is read from the fitted curve at half-maximal effect; % is scaled to controls: 0 for no effect and ±100 for the full control effect; nearly all actives have a fitted effect of over 55% in size
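Cell growth measured by CellTiter-Glo luminescence after a minimum 48 h, 37 C compound exposure with 20 nM CPT in Tdp1-knockout DT40 cells stably expressing hTDP1, seeded 400/well; qHTS titration format.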
IL1B secr inh: qHTS for Inhibitors of Inflammasome Signaling: IL-1-beta AlphaLISA Primary Screen; AID 743279, 2014; 360,000 compounds, 4.7% hits; THP-1 LPS/ATP IL-1B secretion, AlphaLISA, 16 h; active compounds read low; activity change, % at 57.5 µM; in the data active = activity change below about -50%; inconclusive = mostly about -30% to -49%; also: % is scaled to controls: 0 for no effect and ±100 for the full control effect
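THP-1 cells pretreated 1 hr with compounds (up to 57.5 uM final), then stimulated with LPS (250 ng/mL final) plus ATP (1.25 mM final); secreted IL-1B measured by AlphaLISA after 16 hr, decreased signal indicating inhibition.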
* = called active by the depositor; ? = inconclusive; · = no result shown; [ ] = dose if it differs, or a comment. Unless noted, calls follow the shape of the dose curve; as a rule, active = well fitted inhibition curve with a large enough effect; inconclusive = small, poorly fitted or top-dose-only effect; inactive = flat fitted curve, though single readings scatter.

SMILES	DT40 TDP1 no CPT	ClpP mod	D3 antag	DRD3 agonist	TDP1 cell CPT	IL1B secr inh
COc1ccc(/C=C2\N=C(SC)N(C)C2=O)cc1	-3%	1%	7	2	-3%	3
CCOc1cccc(/C=C(\C#N)C(=O)NC2CC2)c1	1%	-11%	23	-1	?	6
O=C(O)c1ccc(CNc2ccccc2C(=O)O)cc1	-2%	32µM*	?	-3	-2%	-3
CCN(CC)c1ccc(S(=O)(=O)N2CCOCC2)cc1NC(=O)COC(=O)/C=C/c1ccc(O)c(OC)c1	21µM*	-8%	26	14	?	-1
CCCCCCCCCCCCCCCC(=O)C1=C(O)C(CO)OC1=O (stereo not drawn)	6%	·	·	·	-4%	·
O=C(O)CSC1CC(=O)N(c2cccc(Cl)c2)C1=O (stereo not drawn)	?	1%	4	-6	-3%	-2
CC(NC(=O)/C=C/c1ccccc1)c1ccccc1 (stereo not drawn)	?	-2%	-5	-5	?	-12
O=C(NC1CCN(C(=O)N2c3ccccc3Sc3ccccc32)CC1)c1ccco1	21µM*	1%	?	1	?	-8
CN(C)CCCNC(=O)c1ccc(-c2nc(-c3ccc(Cl)cc3)cs2)cc1	21µM*	?	-8	-3	16µM*	-97*
CCCCSc1ncnc2c1c(-c1ccccc1)cn2-c1cccc(F)c1	-8%	-5%	·	-13	-10%	·
CC(=O)N1CCc2c(sc(NC(=O)CS(=O)(=O)c3ccc(F)cc3)c2C(N)=O)C1	8%	1%	9	4	0%	29
CCN(CC)S(=O)(=O)c1ccc(S(=O)(=O)N(CC(=O)Nc2ccccc2)Cc2ccco2)cc1	?	1%	32	12	18µM*	6
Cc1cc(Cl)c(OCCCN2CCCCC2)c(Br)c1	?	1%	-2	-25	-7%	-79*
CCN(CC)c1ccc(S(=O)(=O)N2CCOCC2)cc1NC(=O)COC(=O)/C=C/c1ccc(C)o1	10µM*	-2%	6	3	13µM*	?
CC(=O)NC(Cc1c[nH]c2ccccc12)C(=O)N1CCN(S(=O)(=O)c2ccccc2)CC1 (stereo not drawn)	-5%	?	4	1	-5%	6
CC(C)CC(=O)Nc1c2c(nn1-c1ccc(F)cc1)CS(=O)(=O)C2	3%	·	4	-1	31%	-5
COc1ccc(-n2cc(-c3ccccc3)c3c(NN4CCOCC4)ncnc32)cc1	16µM*	-1%	21	4	?	-85*
O=C(Nc1nc2ccc(Oc3ccccc3)cc2s1)c1cc([N+](=O)[O-])ccc1N1CCOCC1	13µM*	1%	-21	-7	?	-18
CCOC(=O)/C(C(N)=NCC(C)C)=C(/O)c1ccccc1	?	-3%	-10	4	-25%	-81*
Cc1ccc(NC(=O)c2c(C)oc3ccc(O)c(CN4CCCC4)c23)c(C)c1	?	-5%	·	0	?	·
Cc1c(C(=O)NC(C)(C)C)sc2ncnc(NCCN(C)C)c12	-20%	·	·	·	17%[9.04 µM]	·
Clc1ccc(OCc2nnc3n2CCCCC3)c(Cl)c1	-26%	0%	0	5	-20%	-9
CCOc1ccc(C2CC(=O)c3c([nH]c(C(=O)OC4CCCCCC4)c3C)C2)cc1 (stereo not drawn)	?	-3%	·	-12	?	·
CCC1(c2ccc(F)cc2)NC(=O)N(CC(=O)Nc2ccc(-c3nc4ccc(C)cc4s3)cc2)C1=O (stereo not drawn)	6.5µM*	7.9µM*	3	4	13µM*	96
CC(C)OC(=O)COc1cc(O)c2c(=O)cc(-c3ccccc3)oc2c1	7%	-1%	4	0	-17%	30
SMILES	DT40 TDP1 no CPT	ClpP mod	D3 antag	DRD3 agonist	TDP1 cell CPT	IL1B secr inh
CCOC(=O)c1c(NC(=O)CSc2nnc(-c3ccco3)o2)sc(C(C)=O)c1C	13µM*	-2%	11	0	?	18
COc1cc(=O)n2c(c1C(=O)N(C)Cc1nonc1C)CCN(CC1CC=CCC1)CC2 (stereo not drawn)	-15%	·	·	·	-20%	·
Cc1cnc(NC(=O)C2(C)CCN2C(=O)C(C)C)s1 (stereo not drawn)	-8%	0%	27	1	2%	24
C=Cc1ccc(Cn2c(C(=O)O)c(CNC3CCCCC3)c3ccc(OC)cc32)cc1	21µM*	-11%	·	-14	21µM*	·
CCCCn1c(N)c(N(CCOC)C(=O)COC(=O)COc2cc(C)c(Cl)cc2C(C)C)c(=O)[nH]c1=O	-14%	·	3	3	12%	-98*
O=C(O)/C=C/C(=O)c1ccc2c(c1)CCc1ccccc1-2	3.7µM*	-7%	-139*	-80	4.1µM*	-104*
CCOC(=O)CCc1c(C)c2ccc(OCC(=O)N3CCOCC3)c(C)c2oc1=O	-24%	10µM*	1	1	-14%	0
Cn1c2c(c(=O)n(C)c1=O)C(c1ccccc1[N+](=O)[O-])CC(=O)N2 (stereo not drawn)	?	-17%	·	9	-24%	·
Fc1ccc(NC(=S)Nc2cccc3ccccc23)cc1	?	4%	6	2	-14%	6
CCCC[C@@H]1C=C(C(=O)O)[C@H](c2ccc(Cl)c(Cl)c2)N1S(=O)(=O)c1ccc(C)cc1	2%	-3%	-21	0	-1%	-13
Cc1ccc(CNc2nc(NCC3CC3)nc3ccsc23)c(C)c1	10µM*	-14%	15	2	9.2µM*	-19
O=C(Nc1cccc(Br)c1)N1CCC(CN2CCCCC2)CC1	-12%	-1%	·	-17	-4%	·
O=C(O)C1CCCCC1C(=O)Nc1cccc2ccccc12 (stereo not drawn)	8.2µM*	-25%	-1	-1	16µM*	34
Cc1ccc(C)c(NC(=O)CSc2ncc3c(n2)-c2ccc(Cl)cc2N(C)S3(=O)=O)c1	18µM*	5%	·	8	?	·
CCc1ccccc1N(CC)C(=O)c1cn(CC)c(=O)c2cc(OC)c(OC)cc12	21µM*	-14%	13	-2	?	-8
CCSc1nc2cc(OC)c(OC)cc2c(=O)n1CCc1ccccc1	21µM*	-2%	28	26	16µM*	12
CC1=CC2=NC(=O)/C(=C\c3cccn3CCOc3cccc(C)c3)C(=N)N2O1	?	-2%	2	10	8%	-56*
CCc1ccccc1NC(=O)CN1C(=O)c2ccccc2S1(=O)=O	9%	·	3	19	4%	6
